Assay results published in PubChem BioAssay AID2417 (National Center for Advancing Translational Sciences (NCATS), 2010).
In all, about 140,000 compounds went through this assay and about 4,300 (3.1%) were called active. Inconclusive results (about 21%) are left out.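 Rule for the calls: active = readout at or below -70, meaning at least 70% loss of cells showing the perinucleolar compartment, a nuclear body marking cancer cells; inconclusive = readout between -30 and a set limit; inactive = the rest.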 Many of the other results were omitted from the sample, so actives are more common in it than they were.

Assay: High Content Assay for Compounds that inhibit the Assembly of the Perinucleolar Compartment;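 note: plate controls were DMSO wells for no effect and camptothecin positive control wells for full effect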
Conditions: PC3M PTB-GFP, PNC prevalence imaging, 16 h; at 10 µM; active compounds read low
How it was run: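 PC3M cells stably expressing PTB-GFP, 750–1000 cells/well, treated 16 h at 37 °C with compound (23 nl of library stock), in duplicate. After paraformaldehyde fixation and Hoechst stain, imaged at 20x; PNC prevalence scored by image analysis.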

Activity change (PNC), negative = inhibition, active:
CC(NC(=O)c1cc(-c2ccccc2)on1)c1ccccc1 (stereo unspecified) -97.3%
O=C(Oc1cccc(N2C(=O)C3C4c5ccccc5C(c5ccccc54)C3C2=O)c1)c1ccco1 (stereo unspecified) -97.3%
O=C(COC(=O)/C=C/c1nc2ccccc2s1)Nc1ccccc1Oc1ccccc1 -108%
COc1ccc(S(=O)(=O)N2CCC(C(=O)N3CCc4ccccc4C3)CC2)cc1OC -84.1%
CCOc1ccc(C(=O)Nc2cc(OC)ccc2OC)cc1 -127%
CCCOC(=O)c1[nH]c2c(c1C)C(=O)CC(c1cccs1)C2 (stereo unspecified) -85.9%
O=C(CSc1nc(-c2ccco2)cc(C(F)(F)F)n1)N1CCc2ccccc2C1 -123%
Cc1cccc(NC(=O)c2sc(-c3ccccc3)nc2-c2ccc([N+](=O)[O-])cc2)c1 -100%
COc1ccc(NC(=O)c2sccc2SCC#N)cc1 -88.1%
COC(=O)C1=C(C)N(c2ccc(Br)cc2)C(=O)/C1=C\c1ccco1 -80.8%
O=C(/C=C/c1ccc(Cl)cc1)N1CCN(c2ccccc2[N+](=O)[O-])CC1 -91.4%
Cc1cc(C)nc(SC2CCCCC2NS(=O)(=O)c2ccc(Cl)cc2)n1 (stereo unspecified) -107%
O=C(CC(NS(=O)(=O)c1ccc(Cl)cc1)c1ccco1)NC1CCCC1 (stereo unspecified) -84.2%
CCOc1ccc2nc(NC(=O)c3cc([N+](=O)[O-])ccc3N3CCOCC3)sc2c1 -84.5%
Cc1ccccc1NC(=O)CNc1ccccc1N1CCCCC1 -94.9%
Cc1ccc(C(=O)c2c(NC(=O)c3ccncc3)sc3c2CCCC3)cc1 -86.2%
Cc1ccc(-n2c(SCC(=O)Nc3ncc(Cl)cc3Cl)nc3ccccc32)cc1 -115%
CCCOc1ccccc1C1CC(=O)Nc2cc3c(cc21)OCO3 (stereo unspecified) -92%

Activity change (PNC), negative = inhibition, inactive:
CCOc1cccc(-c2nnc3sc(COc4ccc(OC)cc4)nn23)c1 -29.7%
CCOc1ccc(NC(=O)CSc2ncnc3c2sc2ccccc23)cc1 42.2%
O=C(N/N=C/c1cc([N+](=O)[O-])ccc1O)/C(=C\c1cccs1)NC(=O)c1ccccc1 25.3%
Cc1ccccc1OCC(=O)Nc1nc(C)c(C(=O)N(C)C)s1 -15.1%
NC(=O)CCC(NS(=O)(=O)c1ccc(Cl)cc1)C(=O)NCc1ccccc1Cl (stereo unspecified) -7.93%
CN(C)S(=O)(=O)c1ccc(N2CCCC2=O)c([N+](=O)[O-])c1 43.2%
Cc1ccc(-n2nc3cc(C)c(NC(=O)c4cccnc4)cc3n2)cc1 22.4%
Cc1ccc(Cc2cnc(N)s2)o1 -17.8%
CCCC(NC(=O)c1ccco1)c1nc2ccccc2[nH]1 (stereo unspecified) 16.4%
CC(C)(C)NC(=O)c1cccc(NC(=O)Cc2ccc(Br)cc2)c1 -14.3%
O=C(COC(=O)c1c2c(nc3ccccc13)/C(=C\c1cccs1)CCC2)Nc1ccccc1Cl -25.2%
CCOc1ccc(OCC)c(-c2c(=O)n(OCc3ccc(Cl)cc3)c3ccccc3[n+]2[O-])c1 60.4%
COc1cc2c(cc1OC)C(Nc1ccc(S(N)(=O)=O)cc1)=NC(C)(C)C2 -18.6%
CCCCN(CC)C(=O)c1ccccc1Oc1ccccc1 6.14%
COc1ccc(-c2cc(C(=O)NCc3ccco3)no2)cc1OC -7.14%
O=C(CSc1nc(-c2ccccc2)cs1)Nc1cccc([N+](=O)[O-])c1 126%
CC(C)N1C(=O)N(c2ccccc2)C(C)(O)CC1(C)C (stereo unspecified) -24.7%
COc1ccc(NC(=S)NCc2cccs2)c(OC)c1 -5.37%
CCc1ccc(-c2cc(C(=O)NN3CCN(C)CC3)c3ccccc3n2)cc1 -5.44%
COc1ccc(NC(=O)c2ccc(C#CC(C)(C)O)cc2)cc1 -12.4%
Cc1ccc(C)c(NC(=O)CSc2nc3c(oc4ccccc43)c(=O)n2-c2ccccc2)c1 -5.79%
Cc1ccc(CN2CCN(/N=C/c3cccnc3)CC2)c(C)c1 -5.48%
CCOC(=O)c1c(C)[nH]c(=S)c(C#N)c1-c1ccccc1 32.4%
c1ccc2cc(OCCN3CCCC3)ccc2c1 -15.5%
CCOC(=O)c1c(NC(=O)CCl)sc(C(=O)N(CC)CC)c1C 4.89%
NC1=NC(=O)C(Cc2cccc(Cl)c2Cl)S1 (stereo unspecified) -13.4%
CC(=O)Nc1ccc(S(=O)(=O)NCC(=O)OCc2cc(=O)oc3ccc4ccccc4c23)cc1 -24.6%
CCOC(=O)c1ccc(NC(=O)CSc2ncccn2)cc1 -27.8%
COc1cccc(NC(=O)CN2CCN(c3nc(-c4cccc(OC)c4)cs3)CC2)c1 43%
CCNc1nc(NC(C)C)nc(N2CC(=O)N(CC(=O)OCC)C2=N)n1 3.87%
CC(Sc1nnc2c(n1)C1CCC2(C)C1(C)C)C(=O)Nc1ccccc1 (stereo unspecified) 11.5%
Cc1ccc(C)c2[nH]c(=O)c(CCNC(=O)c3cccs3)cc12 36.1%
CSc1cccc(NC(=O)CSc2ccccc2)c1 1.35%
CC(Sc1nc(-c2ccccc2)cc(C(F)(F)F)n1)C(=O)Nc1ccc2c(c1)OCO2 (stereo unspecified) -18%
COCCOC(=O)C1=C(C)Nc2nc(C)nn2C1c1ccccc1 (stereo unspecified) -12.5%
CS(=O)(=O)Nc1ccc(C(=O)N2CCCC2)cc1 3.33%
COc1cc(NC(=O)c2cc([N+](=O)[O-])ccc2Br)ccc1NC(=O)c1ccco1 38.2%
COCCCNC(=S)NC(=O)c1ccccc1 -29.6%
C/C(=N/NC(=O)c1ccc(Br)o1)c1ccc(C)o1 -24.9%
CCN(CC)c1ccc(C2C3CCCCC3(O)CCN2CC(=O)Nc2ccccc2)cc1 (stereo unspecified) -22.9%
COc1ccc([C@H]2[C@H](C(C)=O)N3N=Cc4ccccc4C3C23C(=O)OC(C)(C)OC3=O)cc1 (stereo partly specified) 11.5%
CN(C)c1ccc(/C=N/N(Cc2ccccc2)c2ccccc2)cc1 -6.4%
O=C(Nc1nncs1)c1cccc(S(=O)(=O)N2CCCCC2)c1 -22%
NS(=O)(=O)c1cc(C(=O)NCCOc2ccccc2)c(Cl)cc1Cl -9.28%
C=CCn1c(N)cc(=O)nc1SCC(=O)Nc1cccc2ccccc12 69%
CCOc1ccc(NCCC(=O)c2ccc3c(c2)OCO3)cc1 23%
CC(C)(C)c1cc(C(=O)NCc2cccnc2)ccn1 47.5%
COc1ccc(NS(=O)(=O)c2cc(NC(=O)/C=C/c3cc(OC)c(OC)c(OC)c3)ccc2N2CCCCC2)cc1 -0.688%
CCC(C)(C)C1CCC(=NNC(=O)c2ccc(Br)o2)CC1 (stereo unspecified) -3.73%
CCOC(=O)c1c(C)n(C)c2ccc(OC)c(NS(=O)(=O)CC)c12 -8.82%
COCC(C)n1c(SCc2ccc(C(=O)OC)o2)nc2ccccc2c1=O (stereo unspecified) 1.64%
Cc1cc(C)cc(NC(=S)NCCCN2CCOCC2)c1 26.5%
CCOc1ccc(NC(=O)c2ccc(CSc3nnnn3C)cc2)cc1 -8.75%
O=C(O)c1ccc(/C=N/NC(=O)c2ccc(Br)cc2)cc1 -18.4%
COc1cc(/C=C/C(=O)OCC(=O)Nc2cccc(Oc3ccccc3)c2)ccc1O -28.3%
COC(=O)c1c(C)[nH]c(C(=O)/C=C/c2ccc(Cl)cc2)c1C 0.424%
Cc1nc2scc(-c3cccs3)c2c(=O)n1N 38.3%
COc1ccc(C(=O)Nc2nc(-c3ccc(OC)cc3)c(-c3ccc([N+](=O)[O-])cc3)s2)cc1 -23.3%
Cc1ccc(S(=O)(=O)N2CC(=O)Nc3ccccc32)cc1C 5.54%
O=C(c1ccc2c(c1)OCO2)N1CCN(C(=O)c2ccco2)CC1 54.5%
O=C1/C(=C\c2ccccc2Cl)SC(=S)N1CCC(=O)N1CCCc2ccccc21 47.3%
C=CCOc1ccc(/C=N/n2cncn2)cc1OC 5.24%
CC(OC(=O)c1ccccc1N1C(=O)C2C3CCC(C3)C2C1=O)C(=O)c1ccccc1 (stereo unspecified) -15.7%
CCOc1ccccc1Nc1nnc(SCc2ccc(C(=O)OC)o2)s1 30.2%
O=C(Cc1ccccc1)NNC1CC(=O)N(c2ccc(Br)cc2)C1=O (stereo unspecified) 6.12%
Cc1cc(N2CCOCC2)nc(-c2ccc(Br)cc2)n1 -19.2%
CC1=C(C(=O)Nc2cc(C)ccn2)C(c2cnn(C)c2)C2=C(CC(c3ccccc3)CC2=O)N1 (stereo unspecified) 20.8%
CCOC(=O)Cc1csc(SCC(=O)NC(C)C23CC4CC(CC(C4)C2)C3)n1 (stereo unspecified) 20%
COc1ccc(N(C(=O)c2ccc(C)cc2)S(=O)(=O)c2cccs2)cc1 19.1%
C/C(=N\NC(=O)Cc1ccc(Cl)cc1)c1ccccn1 -18.2%
COc1ccc(-n2c(C)cc(C(=O)COC(=O)c3cc(OC)c(OC)cc3NC(=O)c3cccs3)c2C)cc1 173%
COc1ccc(-c2nc(CS(=O)CC(=O)NCc3ccccn3)c(C)o2)cc1 (stereo unspecified) -19.8%
Cc1cc(F)ccc1S(=O)(=O)N1CCCOC1CNC(=O)C(=O)NCCC1=CCCCC1 (stereo unspecified) 14.2%
CC1CCCN(CCOCCOc2ccccc2-c2ccccc2)C1 (stereo unspecified) 40%
CC(C)OCCCNC(=O)c1cc(Sc2ccc(F)cc2)nc2ccccc12 -1.71%
COc1ccc(S(=O)(=O)NC(CC(=O)NCc2ccccc2OC)c2ccco2)cc1 (stereo unspecified) 32.4%
CCCCN=C1N/C(=C\c2ccco2)C(=O)N1c1ccccc1 -16.5%
Cc1ccc(OC(=O)CCC(=O)Nc2ccc(Br)cc2)cc1 -25%
